# Experimental data taken from the supplement of paper PMC10981050.
# Values joined by “and” are separate entries in the source; they are usually repeats but may differ in a detail not shown here. Identical values can stand only once. Counter-ions that a name gives are not always drawn.
# How the values were obtained:
# Assay in all cases: cell viability relative to vehicle control; higher = less cytotoxic
# Conditions in all cases: 10 µM
# K562 = test system: K562
# Procedure, shortened: (§1)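 After removal of identity-inconsistent compounds, the Selleck bioactive, kinase and epigenetic probe libraries were screened on CRISPR-edited mutant clones and isogenic wild-type clones of four leukaemia lines. Plates were 384-well, each well holding 2000 cells in 50 µL medium and receiving a single 10 µM acoustically dispensed dose. CellTiter-Glo luminescence was read 48 h later, after the supernatant was taken off. Genedata Screener was used to express viability as percent of the on-plate vehicle control.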
# MARIMO = test system: MARIMO
# Procedure, shortened: as §1
# MOLM14 = test system: MOLM14
# Procedure, shortened: as §1
# OCI-AML2 = test system: OCI-AML2
# Procedure, shortened: as §1
Compound,cell viability (K562; SRSF2 genotype: SRSF2 P95H/wt),cell viability (K562; SRSF2 genotype: SRSF2 wt/wt),cell viability (MARIMO; SRSF2 genotype: SRSF2 P95H/wt),cell viability (MARIMO; SRSF2 genotype: SRSF2 wt/wt),cell viability (MOLM14; SRSF2 genotype: SRSF2 P95H/wt),cell viability (MOLM14; SRSF2 genotype: SRSF2 wt/wt),cell viability (OCI-AML2; SRSF2 genotype: P95H/wt),cell viability (OCI-AML2; SRSF2 genotype: wt/wt)
C[C@@H](CC[C@@]1(O)O[C@H]2C[C@H]3[C@@H]4CC[C@@H]5C[C@@H](O[C@@H]6O[C@H](CO)[C@H](O)[C@H](O)[C@H]6O[C@@H]6O[C@H](CO)[C@@H](O)[C@H](O)[C@H]6O)CC[C@]5(C)[C@H]4CC[C@]3(C)[C@H]2[C@@H]1C)CO[C@@H]1O[C@H](CO)[C@@H](O)[C@H](O)[C@H]1O [Timosaponin BII],93.3% and 90.7%,89.5%,102%,107%,96%,93.5%,49.8%,73.6%
O=C1Nc2ccccc2C1=O [Isatin],97.1% and 106%,100%,101%,105%,103%,105%,106%,96.5%
CC(=O)O[C@]1(C(C)=O)CC[C@H]2[C@@H]3C=C(Cl)C4=CC(=O)[C@@H]5C[C@@H]5[C@]4(C)[C@H]3CC[C@@]21C [Cyproterone acetate],87.2% and 85.8%,84.7%,66.1%,71.6%,86.2%,93.3%,75%,77.4%
COc1cc(C)c2c(=O)c(-c3ccccc3)coc2c1 [5-Methyl-7-methoxyisoflavone],101% and 95.6%,92.2%,85.2%,90.2%,97.1%,92.6%,93.4%,88.4%
NC(=O)c1ccc(OCCCN2CC3CCCC3C2)cc1 (stereo not given),102% and 107%,104%,106%,98%,100%,101%,114%,98%
CC/C(=C(/CC)c1ccc(O)cc1)c1ccc(O)cc1 [Diethylstilbestrol],80.1% and 78.1%,78.8%,84.5%,87.1%,75.1%,87.8%,74.8%,81.4%
NC(=O)[C@@H]1CC[C@@H]2CN1C(=O)N2OS(=O)(=O)O [Avibactam sodium],102% and 116%,112%,110%,106%,108%,111%,102%,101%
COC(=O)c1cc(OC)c(OC)c(OC)c1 [Methyl EudesMate],103% and 105%,100%,97.6%,109%,108%,106%,102%,110%
CN1CCc2cc(Nc3ncc(C4CC4)c(NCCCNC(=O)C4CCC4)n3)ccc2C1,34.8% and 33.1%,55.2%,3.21%,1.31%,0.63%,0.39%,1.22%,4.15%
O=C(N[C@H](CO)[C@H](O)c1ccc([N+](=O)[O-])cc1)C(Cl)Cl [Chloramphenicol (Chloromycetin)],92.7% and 92%,94.8%,104%,106%,95.6%,96.8%,96%,103%
O[C@H]1[C@H]2c3cc4c(cc3CN3CCC(=C[C@@H]1O)[C@H]23)OCO4 [Lycorine hydrochloride],18.7% and 26.8%,28.4%,22.9%,21%,20.3%,7.64%,0.76%,2.07%
COc1nc(C)nc(Cl)c1NC1=NCCN1 [Moxonidine],101% and 86.7%,84.3%,87.2%,95.5%,89.9%,94.8%,97.5%,89.6%
CCCC[C@@H](C=O)NC(=O)[C@H](CC(C)C)NC(=O)OCc1ccccc1 [Calpeptin],91.3% and 95.4%,98.5%,90.9%,95.2%,83.2%,98.9%,96.6%,101%
COc1ccc(-c2oc3c(CC=C(C)C)c(O[C@@H]4O[C@H](CO)[C@@H](O)[C@H](O)[C@H]4O)cc(O)c3c(=O)c2O[C@@H]2O[C@@H](C)[C@H](O)[C@@H](O)[C@H]2O[C@@H]2OC[C@@H](O)[C@H](O)[C@H]2O)cc1 [Epmedin B],103% and 99.7%,102%,105%,93%,110%,102%,103%,99.5%
CC(=O)OCC(=O)[C@@]12OC(C)(C)O[C@@H]1C[C@H]1[C@@H]3C[C@H](F)C4=CC(=O)C=C[C@]4(C)[C@@]3(F)[C@@H](O)C[C@@]12C [Fluocinonide (Vanos)],100% and 105%,108%,110%,106%,107%,94.8%,111%,117%
COc1cccc2c1C(=O)c1c(O)c3c(c(O)c1C2=O)CC(O)(C(=O)CO)CC3OC1CC(N)C(O)C(C)O1 (stereo not given) [Doxorubicin (Adriamycin) HCl],4.96% and 11.8%,6.38%,5.57%,2.71%,1%,0.45%,2.05%,12.5%
O=C([O-])c1ccccc1O.[Na+] [Sodium salicylate],93.7% and 88.7%,85.5%,94.4%,97%,97%,94.1%,91.2%,98%
CC(C)C(NC(=O)c1ccc2ccccc2n1)C(=O)NC(CC(=O)O)C(=O)COc1c(F)cccc1F (stereo not given),104% and 106%,97.3%,100%,110%,104%,99.8%,100%,101%
Cc1cnc(-c2ccccc2C(C)C)nc1NCc1ccc(-n2ccnn2)cc1,76.7% and 83.9%,74.5%,91.1%,89.7%,94%,88.5%,93.2%,90.2%
CC(C)NC(=O)COc1cccc(-c2nc(Nc3ccc4[nH]ncc4c3)c3ccccc3n2)c1,73.5% and 97.8%,84.7%,68.6%,72.4%,93.6%,89.8%,110%,87.8%
